Reference: the supplement of paper PMC11732987, “Enantioselective OTUD7B fragment discovery through chemoproteomics screening and high-throughput optimisation” (Communications Chemistry, 2025)
A number with no mark means an inactive call.

Assays:
Experiment in all cases: log2 ratio of Biotin-Ahx-Ub-VS probe labelling (fragment/DMSO); higher = less target engagement (more negative = stronger competition), active = hit call of the paper (q ≤ 0.05, log2 ratio ≤ -1)
Settings in all cases: compound concentration: 200 uM; treatment time: 3 h
ALG13 = biological target: T1, ALG13 (UniProt Q9NP73)
T1 sequence (whole entry): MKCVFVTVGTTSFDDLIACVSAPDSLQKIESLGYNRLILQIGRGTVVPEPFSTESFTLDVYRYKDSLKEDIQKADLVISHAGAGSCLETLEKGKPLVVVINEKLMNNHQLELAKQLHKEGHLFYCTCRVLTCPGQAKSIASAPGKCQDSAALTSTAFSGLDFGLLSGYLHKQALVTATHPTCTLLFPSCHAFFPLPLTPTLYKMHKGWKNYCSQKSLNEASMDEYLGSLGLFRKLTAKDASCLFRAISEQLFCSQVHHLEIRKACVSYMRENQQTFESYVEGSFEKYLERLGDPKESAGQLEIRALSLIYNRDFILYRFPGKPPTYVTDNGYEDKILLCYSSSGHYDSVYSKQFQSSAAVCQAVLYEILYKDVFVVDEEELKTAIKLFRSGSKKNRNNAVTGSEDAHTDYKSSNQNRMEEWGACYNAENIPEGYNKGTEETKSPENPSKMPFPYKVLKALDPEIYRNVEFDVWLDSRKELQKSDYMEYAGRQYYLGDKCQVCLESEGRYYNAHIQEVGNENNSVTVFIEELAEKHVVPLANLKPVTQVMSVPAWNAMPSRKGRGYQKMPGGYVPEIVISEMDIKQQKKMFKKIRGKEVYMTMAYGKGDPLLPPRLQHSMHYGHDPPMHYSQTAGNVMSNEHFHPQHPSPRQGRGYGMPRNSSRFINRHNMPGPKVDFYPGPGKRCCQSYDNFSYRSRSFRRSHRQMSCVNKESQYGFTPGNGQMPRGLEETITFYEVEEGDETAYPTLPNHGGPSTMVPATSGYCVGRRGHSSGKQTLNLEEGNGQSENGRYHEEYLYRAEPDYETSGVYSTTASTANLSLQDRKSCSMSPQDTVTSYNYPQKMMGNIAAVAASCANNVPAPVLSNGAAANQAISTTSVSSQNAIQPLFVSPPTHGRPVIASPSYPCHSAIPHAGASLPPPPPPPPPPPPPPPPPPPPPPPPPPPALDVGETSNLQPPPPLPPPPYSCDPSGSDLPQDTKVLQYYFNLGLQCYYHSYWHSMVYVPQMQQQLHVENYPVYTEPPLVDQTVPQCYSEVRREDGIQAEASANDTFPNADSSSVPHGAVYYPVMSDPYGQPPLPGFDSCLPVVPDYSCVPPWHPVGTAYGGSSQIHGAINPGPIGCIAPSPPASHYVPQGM
In short: (§1)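 Lysate from HEK293T cells, 495 µg per sample in Tris/CHAPS/IGEPAL buffer with protease inhibitors, was treated for 3 h in triplicate with fragment at 200 µM or vehicle. Biotin-Ahx-Ub-VS was next added at 0.5 µM final for 1 h. The labelled DUBs were enriched with NeutrAvidin, digested with LysC and trypsin, and run by diaPASEF LC-MS/MS, with values given as average log2 fragment/vehicle ratios by unpaired t-test on global-median-normalised Spectronaut quantities of proteins with ≥2 unique peptides.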

ATXN3 = ATXN3 (UniProt P54252)
In short: as §1

BAP1 = biological target: T2, BAP1 (UniProt Q92560)
T2 sequence (whole entry): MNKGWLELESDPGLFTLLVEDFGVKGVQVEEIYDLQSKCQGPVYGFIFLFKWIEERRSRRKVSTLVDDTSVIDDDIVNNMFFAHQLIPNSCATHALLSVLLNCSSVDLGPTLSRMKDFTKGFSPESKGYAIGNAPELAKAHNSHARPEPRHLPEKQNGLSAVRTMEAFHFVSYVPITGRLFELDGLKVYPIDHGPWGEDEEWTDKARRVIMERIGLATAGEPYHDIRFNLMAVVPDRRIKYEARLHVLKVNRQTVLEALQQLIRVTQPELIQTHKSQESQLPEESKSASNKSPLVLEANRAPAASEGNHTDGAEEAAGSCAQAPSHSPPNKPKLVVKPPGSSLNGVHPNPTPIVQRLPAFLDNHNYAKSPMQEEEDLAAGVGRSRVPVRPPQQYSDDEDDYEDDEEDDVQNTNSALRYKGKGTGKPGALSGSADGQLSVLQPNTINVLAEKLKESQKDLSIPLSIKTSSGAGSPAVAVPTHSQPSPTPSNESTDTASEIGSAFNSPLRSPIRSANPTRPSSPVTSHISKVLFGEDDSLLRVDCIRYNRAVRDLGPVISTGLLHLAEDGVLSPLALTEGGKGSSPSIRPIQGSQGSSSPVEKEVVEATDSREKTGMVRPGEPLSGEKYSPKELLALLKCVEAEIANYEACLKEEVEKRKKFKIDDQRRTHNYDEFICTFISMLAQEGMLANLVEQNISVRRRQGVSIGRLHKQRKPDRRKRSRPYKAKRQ
In short: as §1

EIF3F = EIF3F (UniProt O00303)
In short: as §1

EIF3H = EIF3H (UniProt O15372)
In short: as §1

FAM105A = biological target: T3, FAM105A (UniProt Q9NUU6)
T3 sequence (whole entry): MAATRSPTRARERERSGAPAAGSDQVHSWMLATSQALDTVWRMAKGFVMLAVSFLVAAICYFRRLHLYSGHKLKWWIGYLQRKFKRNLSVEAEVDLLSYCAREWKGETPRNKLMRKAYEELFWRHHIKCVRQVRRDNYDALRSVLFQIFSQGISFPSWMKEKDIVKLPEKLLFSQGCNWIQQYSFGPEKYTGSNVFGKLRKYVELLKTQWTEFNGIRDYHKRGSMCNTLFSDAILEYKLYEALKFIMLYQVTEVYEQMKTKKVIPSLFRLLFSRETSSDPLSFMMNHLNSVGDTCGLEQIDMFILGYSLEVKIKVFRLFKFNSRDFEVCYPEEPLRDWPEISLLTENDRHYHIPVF
In short: as §1

OTUB1 = OTUB1 (UniProt Q96FW1)
In short: as §1

OTUD4 = biological target: T4, OTUD4 (UniProt Q01804)
T4 sequence (whole entry): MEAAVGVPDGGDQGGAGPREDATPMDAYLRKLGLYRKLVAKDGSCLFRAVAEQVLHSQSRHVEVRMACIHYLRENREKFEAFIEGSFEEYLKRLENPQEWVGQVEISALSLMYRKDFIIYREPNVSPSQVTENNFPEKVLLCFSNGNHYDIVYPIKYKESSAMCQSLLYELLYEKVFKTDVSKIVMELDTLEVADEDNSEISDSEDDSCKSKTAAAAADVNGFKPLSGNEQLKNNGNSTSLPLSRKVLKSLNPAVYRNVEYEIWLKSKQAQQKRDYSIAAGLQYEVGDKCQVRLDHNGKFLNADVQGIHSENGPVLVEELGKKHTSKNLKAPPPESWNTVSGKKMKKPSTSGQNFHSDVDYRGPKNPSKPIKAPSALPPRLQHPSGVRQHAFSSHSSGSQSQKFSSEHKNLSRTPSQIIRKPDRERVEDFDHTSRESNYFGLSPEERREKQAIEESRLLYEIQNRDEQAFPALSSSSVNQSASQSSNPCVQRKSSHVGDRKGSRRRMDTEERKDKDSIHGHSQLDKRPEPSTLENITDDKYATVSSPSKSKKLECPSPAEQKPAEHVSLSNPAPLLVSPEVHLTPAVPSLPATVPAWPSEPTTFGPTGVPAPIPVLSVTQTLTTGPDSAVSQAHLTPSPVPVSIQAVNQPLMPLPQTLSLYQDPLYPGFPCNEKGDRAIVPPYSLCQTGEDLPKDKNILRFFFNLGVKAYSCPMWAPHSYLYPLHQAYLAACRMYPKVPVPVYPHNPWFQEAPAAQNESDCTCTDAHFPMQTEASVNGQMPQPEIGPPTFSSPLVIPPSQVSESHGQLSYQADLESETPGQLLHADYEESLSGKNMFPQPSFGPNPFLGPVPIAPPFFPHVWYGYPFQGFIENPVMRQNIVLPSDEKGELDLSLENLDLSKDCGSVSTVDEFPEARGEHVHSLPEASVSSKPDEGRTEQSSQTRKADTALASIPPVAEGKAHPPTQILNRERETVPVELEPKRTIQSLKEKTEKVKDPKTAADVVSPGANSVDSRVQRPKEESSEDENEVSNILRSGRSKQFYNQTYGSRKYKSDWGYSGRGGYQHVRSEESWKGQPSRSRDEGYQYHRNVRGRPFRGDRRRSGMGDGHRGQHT
In short: as §1

OTUD5 = biological target: T5, OTUD5 (UniProt Q96G74)
T5 sequence (whole entry): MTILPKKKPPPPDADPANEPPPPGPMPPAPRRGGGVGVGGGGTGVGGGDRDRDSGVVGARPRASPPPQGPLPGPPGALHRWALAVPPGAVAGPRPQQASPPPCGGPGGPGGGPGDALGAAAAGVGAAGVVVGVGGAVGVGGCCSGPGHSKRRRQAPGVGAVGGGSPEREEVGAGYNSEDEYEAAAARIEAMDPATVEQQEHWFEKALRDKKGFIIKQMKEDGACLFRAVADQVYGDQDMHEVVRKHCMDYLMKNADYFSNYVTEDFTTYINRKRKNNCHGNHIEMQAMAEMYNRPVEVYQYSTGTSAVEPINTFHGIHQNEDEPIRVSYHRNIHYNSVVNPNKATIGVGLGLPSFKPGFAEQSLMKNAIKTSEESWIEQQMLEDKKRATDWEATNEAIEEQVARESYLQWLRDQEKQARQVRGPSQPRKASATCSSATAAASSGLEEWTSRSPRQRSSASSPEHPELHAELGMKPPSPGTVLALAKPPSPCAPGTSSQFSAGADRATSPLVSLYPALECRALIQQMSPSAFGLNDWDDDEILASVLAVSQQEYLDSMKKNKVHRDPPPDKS
In short: as §1

EIF3H, sequence (O15372 whole entry): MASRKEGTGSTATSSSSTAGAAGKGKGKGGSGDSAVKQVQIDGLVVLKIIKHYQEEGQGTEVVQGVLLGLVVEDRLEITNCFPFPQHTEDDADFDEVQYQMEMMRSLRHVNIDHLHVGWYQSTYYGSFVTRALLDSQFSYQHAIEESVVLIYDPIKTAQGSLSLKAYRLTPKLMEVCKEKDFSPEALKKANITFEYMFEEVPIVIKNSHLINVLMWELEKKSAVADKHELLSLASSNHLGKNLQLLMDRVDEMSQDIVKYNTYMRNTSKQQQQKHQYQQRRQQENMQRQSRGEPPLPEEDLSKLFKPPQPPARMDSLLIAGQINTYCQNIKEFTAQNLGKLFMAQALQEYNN
OTUB1, sequence (Q96FW1 whole entry): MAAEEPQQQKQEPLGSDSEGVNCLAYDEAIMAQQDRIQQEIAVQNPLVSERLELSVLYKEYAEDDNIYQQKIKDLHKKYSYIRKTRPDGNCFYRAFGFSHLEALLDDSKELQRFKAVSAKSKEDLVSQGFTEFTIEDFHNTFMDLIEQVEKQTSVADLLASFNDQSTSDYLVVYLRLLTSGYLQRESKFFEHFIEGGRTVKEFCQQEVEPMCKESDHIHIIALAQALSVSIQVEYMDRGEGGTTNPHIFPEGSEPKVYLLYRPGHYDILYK
EIF3F, sequence (O00303 whole entry): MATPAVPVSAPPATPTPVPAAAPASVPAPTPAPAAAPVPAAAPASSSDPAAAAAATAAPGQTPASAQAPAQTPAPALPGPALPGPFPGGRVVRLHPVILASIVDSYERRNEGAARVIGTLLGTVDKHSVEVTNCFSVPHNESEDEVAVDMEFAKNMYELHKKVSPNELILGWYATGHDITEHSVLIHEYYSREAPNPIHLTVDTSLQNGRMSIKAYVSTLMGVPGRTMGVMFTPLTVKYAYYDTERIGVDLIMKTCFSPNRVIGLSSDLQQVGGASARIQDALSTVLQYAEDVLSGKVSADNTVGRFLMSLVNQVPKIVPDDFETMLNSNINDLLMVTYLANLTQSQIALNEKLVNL
ATXN3, sequence (P54252 whole entry): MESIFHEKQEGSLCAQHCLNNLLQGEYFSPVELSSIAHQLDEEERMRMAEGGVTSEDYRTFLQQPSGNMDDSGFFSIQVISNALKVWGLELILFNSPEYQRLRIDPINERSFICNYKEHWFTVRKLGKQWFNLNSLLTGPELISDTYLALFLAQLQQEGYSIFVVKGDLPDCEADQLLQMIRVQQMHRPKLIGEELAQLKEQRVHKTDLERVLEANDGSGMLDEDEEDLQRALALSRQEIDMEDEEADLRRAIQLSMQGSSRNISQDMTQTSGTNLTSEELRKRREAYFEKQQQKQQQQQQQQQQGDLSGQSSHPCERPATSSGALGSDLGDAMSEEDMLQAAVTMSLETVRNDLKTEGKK

SMILES: O=C(CCl)NC1CCOc2ccccc21 (centres undefined)
- log2 ratio of Biotin-Ahx-Ub-VS probe labelling (ALG13): -0.044
- log2 ratio of Biotin-Ahx-Ub-VS probe labelling (ATXN3): -0.806
- log2 ratio of Biotin-Ahx-Ub-VS probe labelling (BAP1): -2.55 (active)
- log2 ratio of Biotin-Ahx-Ub-VS probe labelling (EIF3F): -0.349
- log2 ratio of Biotin-Ahx-Ub-VS probe labelling (EIF3H): 0.199
- log2 ratio of Biotin-Ahx-Ub-VS probe labelling (FAM105A): 0.29
- log2 ratio of Biotin-Ahx-Ub-VS probe labelling (OTUB1): -0.321
- log2 ratio of Biotin-Ahx-Ub-VS probe labelling (OTUD4): -2.03 (active)
- log2 ratio of Biotin-Ahx-Ub-VS probe labelling (OTUD5): -0.73
